Source: PubChem BioAssay
A selection: hits, their analogues and other compounds. The true share with any hit is near 6.7%.
PINK1 modulator = modulators of PINK1 expression | Potency, µM (series often up to 76.6 µM), for the others: at the highest dose activation (PINK1 increase), usual class: activators | 0.2% of 410,000 active | AID 624263 | PINK1 immunofluorescence, high-content cytometry, 24 h; active = well fitted activation curve with a large enough effect; inconclusive = small, poorly fitted or top-dose-only effect; cell line not stated here; note: % of control where 0% means no effect; nearly all actives have a fitted effect of over 65% in size
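PINK1 protein, normally rapidly degraded, was detected by immunofluorescence after 24 hour compound treatment of a stable cell line. Titration data (5 concentrations) came from laser-scanning cytometry, with CCCP-treated wells as controls.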
KB-V1 cytotox = KB-V1 MDR subline cytotoxicity; 3.4% of 400,000 active; KB-V1 MDR cells viability, CellTiter-Glo, 72 h; AID 1347076; Potency, µM (series often up to 46.1 µM), usual class: cytotoxic; note: % is set by controls: 0 for no effect and ±100 for the full control effect; nearly all actives have a fitted effect of over 60% in size
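KB-V1, DMEM (no phenol red) + 10% FBS; cpd pin-transferred, titration series; 72 h, 37 degrees C; CellTiter-Glo, luminescence. Data normalized, curve-fit.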
MCF10A rereplic = DNA re-replication induction in MCF 10a cells; 2.9% of 350,000 active; AID 624296; Potency, µM (series often up to 46.1 µM), for inactives: at the top dose activity, positive = re-replication, actives largely listed as activators; MCF 10A DNA re-replication, Hoechst nuclear intensity, 48 h; note: % of control where 0% means no effect; nearly all actives have a fitted effect of over 50% in size
SW480 rereplic = DNA re-replication induction in SW480 cells. SW480 DNA re-replication, Hoechst DNA content imaging, 48 h. Potency, µM (series often up to 46.1 µM), for inactives: at the highest dose re-replication activation, usual class: activators. 1.8% of 340,000 active. AID 624297; note: % of control where 0% means no effect; nearly all actives have a fitted effect of over 55% in size
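Treated cells incubate 48 hr (37 C, 5% CO2), are stained 40 min with Hoechst, and nuclear fluorescence is enumerated; a rise in nuclei with high DNA signal marks re-replication.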
KB-3-1 tox = KB-3-1 parental cell cytotoxicity. KB-3-1 viability, CellTiter-Glo ATP luminescence, 72 h. Potency, µM (highest dose often 46.1 µM), actives largely listed as cytotoxic. 1.4% of 400,000 active; note: % is set by controls: 0 for no effect and ±100 for the full control effect; nearly all actives have a fitted effect of over 60% in size
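Parental KB-3-1 viability, qHTS format: 72 h compound exposure, 37 °C; CellTiter-Glo; media-only wells and DMSO plates as controls; concentration-effect fits on corrected data.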
Starred values were filed as active, the others as inactive; i = inactive; u = inconclusive; x = not tested or not shown; [ ] = remark or other dose. Unless noted, calls come from the whole dose curve; as a rule, active = well fitted curve in the direction sought with a large enough effect; inconclusive = small, poorly fitted or top-dose-only effect, or another doubt; inactive = no such curve, though single readings can be large; an effect the other way counts as inactive or inconclusive. Potency is the fitted concentration of half-maximal effect.

SMILES	PINK1 modulator	KB-V1 cytotox	MCF10A rereplic	SW480 rereplic	KB-3-1 tox
CCOc1ccc2nc(NC(=O)c3cnccn3)sc2c1	0%	i	-5%	1%	i
CC(C)CNc1ncnc2c1ncn2[C@H]1CN(CCN2CCOCC2)C[C@@H](CO)O1	4%	i	x	x	i
CCCCc1cc(=O)oc2cc(OCC(=O)NCCN3CCOCC3)ccc12	0%	i	0%	26%	i
CCN1C(=O)c2cccc3c(N)ccc(c23)C1=O	-1%	i	5%	5%	i
COc1ccc(-c2cc(C(=O)N(C)Cc3ccc(F)cc3)c3ccccc3n2)cc1OC	-1%	u	u	12%	i
COc1cccc(NC(=O)c2cccc(C(=O)Nc3cccc(OC)c3)c2)c1	6%	i	u	-6%[9.22 µM]	i
O=S(=O)(Nc1ccc(Br)cn1)c1ccc(Cl)s1	0%	i	-1%	-1%	i
Cc1ccc(N(CC(=O)NC2CCCCC2)C(=O)CNC(=O)c2ccco2)cc1C	-1%	u	-5%	0%	i
CCSc1nnc(NC(=O)CSc2nccn2-c2cccc(C)c2)s1	0%	16µM*	-9%	3%	i
Cc1ccc(C(=O)c2oc3nc(C)cc(C)c3c2N)cc1	2%[38.3 µM]	u	9.2µM*	u	i
O=c1c2cc([N+](=O)[O-])cc([N+](=O)[O-])c2[nH]n1-c1ccccc1	2%	0.82µM*	u	-2%	u
O=C(NC(=S)N(Cc1ccccc1)Cc1ccccc1)c1ccccc1F	-2%	i	19%	1.6µM*	i
[2H]c1c([2H])c([2H])c(C(=O)c2sc(N3CCCCCC3)nc2-c2ccccc2)c([2H])c1[2H]	3%	i	9.2µM*	1%	u
NS(=O)(=O)c1ccc(NC(=O)CN2C(=O)COc3ccc(Cl)cc32)cc1	9%	i	x	x	i
Cc1cc2c(OCC(CNC(C)(C)C)OC(=O)c3ccccc3)cccc2[nH]1 (centres undefined)	x	x	3%	-2%	x
CCOCC(=O)N1CCN(c2ccc([N+](=O)[O-])cc2)CC1	-1%	18µM*	3%	-1%	i
N#Cc1ccc(N2Cc3ccccc3C2=NC(=O)c2cccnc2Cl)cc1	0%	16µM*	u	3%	u
O=C(CN1CCN(Cc2ccccc2Cl)CC1)N=Nc1c(O)[nH]c2ccccc12	u	15µM*	-3%	60%	i
CCN1C(=O)CC(C(=O)Nc2ccc(F)cc2)SC1=Nc1cccc(OC)c1 (centres undefined)	1%	18µM*	21%	3%	u
OCCNc1nc(N2CCN(Cc3ccccc3)CC2)nc2ccccc12	-5%	21µM*	15%	-2%	i
CCCc1c(-c2cccc(F)c2)ncn1Cc1ccccc1OC	7%	u	x	x	i
COC(=O)Cn1c(C)nc([N+](=O)[O-])c1Br	1%	i	0%	-14%	i
COc1cc(NC(=O)COc2ccc(F)cc2)nc(OC)n1	x	i	u	21µM*	i
Cc1ccc(S(=O)(=O)N(C)c2ccc(OCC(=O)Nc3nc4ccccc4s3)cc2)cc1	0%	2.9µM*	8%	7%	u
Cc1nc2c(c(=O)n1CCC1=CCCCC1)c1nc3ccccc3nc1n2/N=C/c1ccccc1	5%	9.2µM*	23µM*	0%	i
SMILES	PINK1 modulator	KB-V1 cytotox	MCF10A rereplic	SW480 rereplic	KB-3-1 tox
Cc1cc(/C=N\NC(=O)CC(=O)NC2CCCCC2)c(C)n1-c1ccc(Cl)cc1	-4%[38.3 µM]	21µM*	20%	10%	i
CC(C)C(=O)Nc1ccc(-c2nnc(-c3ccccc3)o2)cc1	u	i	2%	4%	i
C(=C\c1ccncc1)/c1ccncc1	1%	i	12%	3%	i
COc1ccc(OCc2nc(N)nc(Nc3ccccc3OC)n2)cc1	-1%	i	20%	-9%	i
COc1ccc(CSCC(=O)Nc2ccccc2SC)cc1	0%	18µM*	u	u	u
COc1cc(C(C(=O)NC2CCCCC2)N(C(=O)Cc2c[nH]c3ccccc23)c2ccc(C)cc2)cc(OC)c1OC (centres undefined)	5%	23µM*	4%	11%	u
N#C/C(=C\c1ccc([N+](=O)[O-])o1)c1nc2ccccc2[nH]1	2%	i	3.7µM*	u	13µM*
Fc1ccc(-c2cc(-c3ccccc3)nc(-n3cccn3)n2)cc1	6%	i	18µM*	3%	i
CC(=O)c1ccc(NC(=O)c2cnn3c2NC(=C2CC2)C=C3C(F)F)cc1	-1%	u	x	x	u
CCCCn1c(=S)[nH]c2cc(S(=O)(=O)N3CCOCC3)ccc21	1%	i	-3%	-7%	i
Cc1ccc(NC(=O)COc2ccccc2)cc1S(=O)(=O)N1CCCCC1	3%	u	x	x	i
COc1ccc(CNC(=O)CCCNC(=O)c2ccc(Cl)cc2)cc1OC	-1%	i	0%	-2%	i
Cc1ccc2c(CSc3nnc4ccccn34)cc(=O)oc2c1C	0%	16µM*	-1%	-13%	i
c1ccc2c(Nc3nc(-c4ccncc4)nc4ccccc34)cccc2c1	2%	i	23µM*	29µM*	i
O=C(Nc1ccc2oc(-c3cccnc3)nc2c1)c1cccnc1	0%	i	7%	-19%	i
CC(C)C(=O)Nc1cccc(C(=O)OCC(=O)c2ccc(Cl)cc2Cl)c1	u	15µM*	10%	3%	i
N#C/C(=N\O)c1nc2ccccc2s1	4%	i	-4%	0%	i
CC(C)Cc1nc2cc(NS(=O)(=O)N(C)C)cc(C(=O)N3CCc4ccccc4C3)c2n1C	-1%	x	x	x	x
C[C@H](CO)N1C[C@H](C)[C@H](CN(C)Cc2cccc(C(F)(F)F)c2)OCc2ccccc2-c2c(n(C)c3ccccc23)C1=O	1%	i	x	x	i
O=C(CCn1cnc2ccccc21)N/N=C/c1ccccc1O	-2%	i	u	8.2µM*	u
O=C(N/N=C/c1ccc(Br)s1)c1cccs1	-1%	i	3%	3%	u
Cc1c(C(=O)N2CCOCC2)sc2nc(-c3ccccc3)cn12	1%	23µM*	-12%	-9%	i
O=[N+]([O-])/C=C\c1ccc(N2CCCC2)c(F)c1	3%	u	18µM*	18µM*	u
Cc1cc(-c2ccccc2)[nH]c(=O)c1C#N	1%	i	0%	-1%	i
